PTAP TSG101 blk: blocks PTAP/TSG101 interaction to inhibit HIV-1 budding; Q99816; Fluorescence polarization, FITC-PTAP peptide / Tsg101 binding; Potency, µM (titrated, usually from 115 µM), inactives show at the top dose activity change, negative = inhibition, usual class: inhibitors; 340,000 tested, under 10 active; AID 493005; active = well fitted inhibition curve with a large enough effect in the main read-out, with a control signal flat, not every such curve was filed as active; inconclusive = small, poorly fitted or top-dose-only effect, or effect the other way, or a change in a side signal; inactive = no such curve, though single readings can be large or run the other way; also: potency is read from the fitted curve at half-maximal effect; % of control where 0% means no effect
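Fluorescence anisotropy tracks displacement of a FITC-tagged PTAP peptide (50 nM) from the Tsg101 binding domain (10 uM), following a 20 min room-temperature incubation at pH 7.5.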
hERG WT inh: KCNH2 (human, wildtype) channel inhibition | U2OS, BacMam KCNH2, thallium flux FluxOr; stronger effect = lower value | activity change, % at 1.84 µM | actives 0.37% (n = 340,000) | AID 720551;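 active = maximum activity change below -70%; inconclusive = maximum activity change between -70% and -50%; inactive = maximum activity change above -50%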; also: % is scaled to controls: 0 for no effect and ±100 for the full control effect
Target sequence (Q12809 whole entry, looked up): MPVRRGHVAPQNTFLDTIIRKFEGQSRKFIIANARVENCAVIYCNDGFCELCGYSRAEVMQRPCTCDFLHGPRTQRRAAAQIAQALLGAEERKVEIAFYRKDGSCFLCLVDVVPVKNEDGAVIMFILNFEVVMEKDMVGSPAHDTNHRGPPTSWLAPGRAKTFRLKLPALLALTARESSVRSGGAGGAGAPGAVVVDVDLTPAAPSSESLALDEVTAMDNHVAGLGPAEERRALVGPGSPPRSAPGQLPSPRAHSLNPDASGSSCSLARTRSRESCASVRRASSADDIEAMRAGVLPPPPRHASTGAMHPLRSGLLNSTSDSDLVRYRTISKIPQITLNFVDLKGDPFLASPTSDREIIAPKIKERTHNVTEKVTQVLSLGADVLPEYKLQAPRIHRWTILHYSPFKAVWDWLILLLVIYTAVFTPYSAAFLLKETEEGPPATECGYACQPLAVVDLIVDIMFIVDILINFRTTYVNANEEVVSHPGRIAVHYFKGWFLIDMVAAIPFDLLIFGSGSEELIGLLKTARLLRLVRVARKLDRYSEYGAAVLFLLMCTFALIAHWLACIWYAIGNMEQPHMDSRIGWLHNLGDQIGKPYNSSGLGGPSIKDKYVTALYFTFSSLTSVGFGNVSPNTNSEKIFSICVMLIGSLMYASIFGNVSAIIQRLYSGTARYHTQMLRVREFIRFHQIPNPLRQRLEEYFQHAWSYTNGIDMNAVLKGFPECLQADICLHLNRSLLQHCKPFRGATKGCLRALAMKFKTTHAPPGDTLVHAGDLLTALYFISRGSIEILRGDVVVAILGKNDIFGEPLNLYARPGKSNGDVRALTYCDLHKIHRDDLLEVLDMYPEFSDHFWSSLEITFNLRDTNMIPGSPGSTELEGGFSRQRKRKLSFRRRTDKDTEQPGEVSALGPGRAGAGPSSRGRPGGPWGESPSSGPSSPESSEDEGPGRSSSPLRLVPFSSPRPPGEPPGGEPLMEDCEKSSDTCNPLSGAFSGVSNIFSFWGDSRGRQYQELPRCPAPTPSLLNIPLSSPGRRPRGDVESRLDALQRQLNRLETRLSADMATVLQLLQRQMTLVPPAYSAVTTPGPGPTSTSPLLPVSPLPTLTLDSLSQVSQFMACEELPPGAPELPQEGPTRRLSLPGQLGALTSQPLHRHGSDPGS
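U2OS cells transduced with wild-type KCNH2 virus are loaded with FluxOr dye for 45 min, and thallium flux is measured in kinetic reads before and after stimulation buffer. Rate constants are normalized to DMSO controls.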
Tb PFK inh: inhibitors of T. brucei phosphofructokinase | AID 485367 | actives 0.17% (n = 330,000) | T. brucei PFK, ADP-Glo luminescence | Potency, µM (titrated, usually from 57.5 µM), for the others: at the highest dose activity, negative = inhibition, hits mostly inhibitors; active = well fitted inhibition curve with a large enough effect; inconclusive = small, poorly fitted or top-dose-only effect, or effect the other way;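 also: potency is read from the fitted curve at half-maximal effect; 0% = uninhibited 1x PFK enzyme wells and -100% = no-enzyme wells; nearly all actives have a fitted effect of over 60% in size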
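Compounds were pin-transferred as a titration series up to 57 uM into substrate buffer (0.5 mM F6P, 0.1 mM ATP, pH 8.0), then 1.25 nM PFK was added and reactions ran 45 min before ADP-Glo detection.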
KCNH2 3.1 inh: inhibitors of human KCNH2 3.1 potassium channel isoform | U2OS KCNH2 3.1, thallium flux FluxOr; stronger effect = lower value | activity change, % (tested at about 1.8 µM) | actives 0.95% (n = 340,000) | AID 720553;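 active = maximum activity change below -70%; inconclusive = maximum activity change from -70% to -50%; inactive = maximum activity change above -50%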;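 also: thallium influx rate constant from kinetic fluorescence after stimulation buffer; % is scaled to controls: 0 for no effect and ±100 for the full control effect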
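Steps: virus added to U2OS suspension (4 h, RT, dark); medium with 10% FBS added, cells plated, 37 C overnight; FluxOr/Red40 loading buffer 45 min RT; stimulation buffer, 2 min kinetic read; rate constant normalized.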
* = called active by the depositor; ? = inconclusive; . = not tested or not shown. Rows were chosen to be rich in hits. Some 1.2% of all compounds tested hit in one or more screens of this group.

SMILES	PTAP TSG101 blk	hERG WT inh	Tb PFK inh	KCNH2 3.1 inh
c1ccc(-c2n[nH]c3ccccc23)cc1	-9%	3	-1%	15
Cc1cc(C)n(CCCN2CCC(C(=O)Nc3cccc(-c4cccc(F)c4)c3)CC2)n1	-2%	-105*	-5%	-102*
O=C(O)Cc1ccc2c(c1)N(S(=O)(=O)c1cccs1)CC(C(=O)O)O2 (stereo not drawn)	-3%	-4	-7%	4
Cc1ccc(SCc2nc3ccccc3n2CC(=O)Nc2ccc(Cl)cc2)cc1	-1%	18	-2%	-1
CCN(CC)CCCN(C(=O)c1cccc(C)c1)c1nc(-c2ccc(OC)cc2)cs1	-2%	-81*	-3%	-73*
CCOc1nc(Nc2ccc(OC)c(Cl)c2)nc(N2CCN(c3ccc(OC)cc3)CC2)n1	-2%	3	4%	-109*
COc1ccc(CCN(C)CC(O)COc2c(C)ccc(C)c2C)cc1OC (stereo not drawn)	-4%	.	0%	?
CSCCC(C)N1CCC(Oc2ccc(C(=O)NCc3ccccn3)cc2)CC1 (stereo not drawn)	.	4	.	12
O=C1NC(Cc2ccccc2)c2nc3cc(Cl)ccc3c(=O)n2-c2ccccc21 (stereo not drawn)	.	.	-6%	.
O=c1cc(CSc2nnnn2-c2ccccc2)nc2sccn12	0%	-6	3%	-72*
COc1ccc(N2CCN(CC(O)COC(c3ccccc3)c3ccccc3)CC2)cc1 (stereo not drawn)	-1%	?	1%	-105*
CCN(CC(=O)NCc1cccs1)C(=O)c1cccc(S(=O)(=O)N2CC(C)OC(C)C2)c1 (stereo not drawn)	-5%	-131*	1%	-156*
Cc1ccc(S(=O)(=O)N2CCN(C(=O)CSCc3ccc(C(C)C)cc3)CC2)cc1	0%	-3	-3%	-11
Cc1ccc(C(=O)NCCc2cc3ccc(C)c(C)c3[nH]c2=O)cc1[N+](=O)[O-]	-1%	0	-4%	3
COc1ccc(C(=O)NCc2nnc(SCC(=O)N3CCCCC3)o2)cc1	1%	-3	0%	-92*
O=C(O)c1ccc(S(=O)(=O)N[C@H](Cc2c[nH]c3ccccc23)C(=O)O)cc1	.	.	25%	.
CCN(Cc1ccccc1)C(=O)C1CCN(Cc2ccc(SC)cc2)CC1	-2%	-114*	7%	-94*
COc1cccc(C2c3[nH]c4ccccc4c3C[C@H]3C(=O)N(CCCOC(C)C)CC(=O)N23)c1 (stereo partly drawn)	-5%	4	-2%	-156*
O=c1[nH]c(COc2ccccc2)nc2ccccc12	-2%	-3	-2%	-2
COc1ccccc1NC(=S)NCCc1c[nH]c2ccccc12	-6%	6	2%	-8
O=C(CN1CCC(C(O)(c2ccccc2)c2ccccc2)CC1)Nc1ccccc1	-8%	9	-18%	-80*
CC(C(=O)Nc1ccccc1-c1ccccc1)N1CCN(Cc2ccccc2)CC1 (stereo not drawn)	1%	-18	-4%	-76*
COc1ccc(NC(=O)CSc2nnc(N)s2)cc1	-2%	-1	1%	7
COC(=O)c1cc(CNC(=O)c2ccc(N3CCCC3)c([N+](=O)[O-])c2)ccc1OC	0%	-5	2%	-6
Cc1nn2cc(-c3ccc(Cl)cc3)cnc2c1Cl	1%	-7	-1%	-8
SMILES	PTAP TSG101 blk	hERG WT inh	Tb PFK inh	KCNH2 3.1 inh
COc1ccc(C(=O)N/N=C\C(C)=C\c2ccccc2)cc1OC	-1%	2	.	-98*
CCCCOc1ccc(C(O)(CCC)CCN2CCOCC2)cc1 (stereo not drawn)	-3%	10	-10%	3
S=C(Nc1ccc(Br)cc1Cl)N1CCCC1	1%	-4	-10%	6
COc1ccc(/C=C(\C#N)C(=O)OCC(=O)Nc2ccc(C(C)(C)C)cc2)cc1	0%	-6	0%	1
COc1cc(OC)c(NC(=O)/C=C/C(=O)O)cc1Cl	-6%	-4	-25%	4
CCOc1cccc(CN2CCCC(CNC(=O)c3cccc(OC)c3OC)C2)c1 (stereo not drawn)	-1%	8	4%	13
COc1ccc(N2CCN(CC(O)COC(c3ccc(F)cc3)c3ccc(F)cc3)CC2)cc1 (stereo not drawn)	1%	-82*	-4%	-119*
COCCOC(=O)C(C#N)c1nc2ccccc2nc1N1CCN(Cc2ccccc2)CC1 (stereo not drawn)	-2%	-11	3%	-88*
COCCn1c(=S)[nH]c2cc(C(=O)N(CCO)Cc3ccccc3)ccc2c1=O	-6%	10	0%	15
COC(=O)[C@H](Cc1ccccc1)NC(=O)N1CCCCCC1	-2%	.	1%	-1
CC(=O)Nc1ccc(S(=O)(=O)NCCC(=O)NNC(=O)c2ccccc2O)cc1	0%	-1	6%	25
O=C(NCC(c1ccco1)N1CCCC1)c1ccc(Cl)c(S(=O)(=O)N2CCc3ccccc32)c1 (stereo not drawn)	0%	-20	0%	-77*
CCN(CC)S(=O)(=O)c1ccc2c(c1)nc(CCC(=O)OCC(=O)Nc1cc(Cl)cc(Cl)c1)n2C	-1%	-3	-6%	-83*
O=C(CN(Cc1ccco1)S(=O)(=O)c1ccccc1)N/N=C/c1ccccc1C(=O)O	2%	-2	1%	-104*
COc1ccccc1C(CCN(Cc1cccs1)C(C)=O)c1ccco1 (stereo not drawn)	-6%	-1	-5%	-74*
O=C(Nc1ccc(N2CCOCC2)c(S(=O)(=O)Nc2cc(Cl)ccc2Cl)c1)c1cccnc1	1%	4	1%	-5
COCCNC(=O)c1ccc(CN2CCOCC2)cc1	-3%	-133*	-3%	-9
CN1C(=O)/C(=C\c2ccccc2F)Sc2ccc(C(=O)NC3CCN(Cc4ccccc4)CC3)cc21	0%	-83*	-7%	-81*
CC(C)(CN=C1NS(=O)(=O)c2ccccc21)CNC(=O)c1ccccc1	0%	-94*	2%	-3
CCCN=C1N(C)C[C@@H]2[C@@H]3C(=O)N(C)C(=O)[C@@H]3[C@](Cc3ccccc3)(C(=O)OC)N12	-3%	-1	-6%	-19
COc1cccc(OC)c1OCCN1CCN(C(c2ccccc2)c2ccccc2)CC1	-1%	?	2%	-103*
N#Cc1ccccc1S(=O)(=O)N1CCN(C(=O)C2CC(=O)N(c3ccc4c(c3)OCCO4)C2)CC1 (stereo not drawn)	-3%	-10	0%	-75*
CC1CCCCN1S(=O)(=O)c1ccc(N(C(=O)c2cnccn2)C(C(=O)NC2CCCCC2)c2cccs2)cc1 (stereo not drawn)	0%	-71*	0%	7
CN(CC(=O)Nc1ccccc1Br)C(=O)c1ccncc1	-5%	2	0%	-105*
CCOc1ccc2c(c1)C(c1ccc(C)cc1)=NNC(c1ccc(OC)cc1)=N2	-6%	-40	-3%	-94*
CC(CCN1CCC(n2nccc2NC(=O)c2ccccc2Cl)CC1)c1ccccc1 (stereo not drawn)	-1%	?	3%	-99*

Compound activity (PubChem BioAssay)
